The full ranking holds about 110,000 compounds; the median of “z-score” is about -0.1, and the highest 2% start at about 2. The entries come from a sample that favours the highest values as a whole. Calls of active or inactive are those of the source.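 The calls were made as follows: active = z-score in the third read window above 3 or below -3; inactive = the rest.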
Biological target: Metabotropic glutamate receptor 8 (Rattus norvegicus) (UniProt P70579)
Test: mGluR8 Gi/Go-coupled signaling modulation – cell-based, rat, thallium flux, HTS, primary screen (AID 488969)
Settings: HEK293 rat mGluR8, GIRK (G protein-gated inwardly rectifying potassium channel) thallium flux, FluoZin2; at 10 µM; stronger effect = higher value; submaximal glutamate (EC20) added with thallium

Chain of Metabotropic glutamate receptor 8 (Rattus norvegicus) (P70579 whole entry, looked up): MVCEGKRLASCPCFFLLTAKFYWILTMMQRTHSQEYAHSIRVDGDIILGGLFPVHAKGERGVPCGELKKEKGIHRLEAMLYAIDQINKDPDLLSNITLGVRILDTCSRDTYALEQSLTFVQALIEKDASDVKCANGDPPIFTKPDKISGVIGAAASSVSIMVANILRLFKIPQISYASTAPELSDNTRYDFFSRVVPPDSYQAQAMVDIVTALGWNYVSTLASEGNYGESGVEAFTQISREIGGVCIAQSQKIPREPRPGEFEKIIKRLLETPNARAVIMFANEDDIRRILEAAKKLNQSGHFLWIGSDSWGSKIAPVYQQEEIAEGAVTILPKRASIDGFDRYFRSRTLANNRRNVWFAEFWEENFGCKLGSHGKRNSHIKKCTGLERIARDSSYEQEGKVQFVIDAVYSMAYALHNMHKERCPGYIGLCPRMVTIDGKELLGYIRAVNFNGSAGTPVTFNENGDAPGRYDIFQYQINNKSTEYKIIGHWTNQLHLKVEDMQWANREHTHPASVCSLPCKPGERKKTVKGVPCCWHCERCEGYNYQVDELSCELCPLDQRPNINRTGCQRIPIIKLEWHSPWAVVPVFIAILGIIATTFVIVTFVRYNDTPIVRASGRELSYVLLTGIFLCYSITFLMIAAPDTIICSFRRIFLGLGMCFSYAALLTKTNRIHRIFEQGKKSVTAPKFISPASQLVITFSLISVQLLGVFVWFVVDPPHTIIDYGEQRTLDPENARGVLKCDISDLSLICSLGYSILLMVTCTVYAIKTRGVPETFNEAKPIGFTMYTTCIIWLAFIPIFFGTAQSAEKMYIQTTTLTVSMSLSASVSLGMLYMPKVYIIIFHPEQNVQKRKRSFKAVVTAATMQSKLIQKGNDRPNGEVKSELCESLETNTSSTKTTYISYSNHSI

Structure (SMILES) | z-score
O=C(/C=C/c1ccc(OCc2ccccc2)c(OCc2ccccc2)c1)c1cccnc1 | 0.691
Cc1nn(Cc2ccccc2)c(C)c1NC(=O)CCC(=O)O | -0.119
CCN1CCCC1CNC(=O)C(=O)Nc1ccccc1OC (stereo not given) | 0.00956
COc1ccc2nc3oc(C(=O)Nc4ccc(OC)c(OC)c4)cc3cc2c1 | 4.91 (active)
FC(F)(F)c1cccc(NC(=S)NNC(=S)NCc2ccccc2)c1 | -0.388
COc1cccc2c1OC[C@@H](CO)[C@H]2N(C)C(=O)Nc1ccc(Cl)cc1Cl | 0.0803
Cc1ccc(-c2cnc(NC(=O)CCC(=O)N(C)Cc3ccccc3)n2C)cc1 | -0.765
CCCCCCC(=O)NC(Nc1ccc(S(N)(=O)=O)cc1)C(Cl)(Cl)Cl (stereo not given) | -0.259
CCOC(=O)COc1cc(Br)c(/C=N/Nc2ccccc2)cc1OC | -0.0959
CCOC(=O)c1c(NC(=S)Nc2ccc(C)cc2)sc2c1CCC2 | -0.0357
O=C(CN1C(=O)c2ccccc2C1=O)Nc1ccc2c(c1)OCO2 | -0.335
COc1ccc(NC(=O)COC(=O)CC2CC3CCC2C3)c([N+](=O)[O-])c1 (stereo not given) | -0.182
Cc1ccc(-c2noc(CCC(=O)NC3CCN(Cc4ccccc4)CC3)n2)cc1 | 2.02
COc1cc(/C=C2/SC(=S)NC2=O)ccc1OS(=O)(=O)c1ccc(C)cc1 | -2.12
Nc1sccc1C(=O)c1ccc(Cl)cc1 | -0.434
O=C(NCc1cccs1)c1ccccc1C(=O)NCc1cccs1 | -0.214
CN(C(=O)c1ccccn1)c1nnc(-c2ccccn2)s1 | 2.29
O=c1c(O)c(-c2cccs2)oc2ccccc12 | 17.2 (active)
CCCCN(CCCC)C(=O)c1ccccc1NC(=O)CN1C(=O)c2ccccc2C1=O | -0.366
CCOC(=O)C1CCCN(Cc2nc(N)nc(Nc3ccc(Cl)cc3)n2)C1 (stereo not given) | -0.508
O=C(/C=C/c1ccc(S(=O)(=O)N2CCOCC2)cc1)NCc1ccccc1 | -0.687
CC(C)CCNC(=O)CSc1nc2ccsc2c(=O)n1NC(=O)c1ccccc1 | -0.0204
CCN(CC)CCNC(=O)c1ccc(Cl)c(S(=O)(=O)Nc2ccccc2OC)c1 | 0.323
CC1=NN(c2ccc(C)cc2)C(=O)/C1=C\c1ccc(Br)s1 | -0.327
Cc1ccccc1OCC(=O)N1N=C(C(F)(F)F)CC1(O)C(C)(C)C (stereo not given) | 1.61
Cc1ccc(-c2n[nH]c(=S)n2/N=C/c2ccc(C)s2)cc1 | 2.29
Cc1scc(C(=O)N/N=C/c2ccco2)c1C | -0.0599
CCOC(=O)c1cnn2c(C)cc(-c3ccc(F)cc3)nc12 | -0.151
Cc1cccc2c1N1C(=O)c3c(C(=O)O)cccc3C1CC2C (stereo not given) | -0.265
Cc1cc(N=Cc2cc(Br)ccc2O)no1 | -1.2

Source: PubChem BioAssay AID488969 (Vanderbilt High Throughput Screening Facility, 2010)
